Tests used:
Assay in all cases: log2 ratio of Biotin-Ahx-Ub-VS probe labelling (fragment/DMSO); higher = less target engagement (more negative = stronger competition), active = hit call of the paper (q ≤ 0.05, log2 ratio ≤ -1)
Conditions in all cases: compound concentration: 200 uM; treatment time: 3 h
OTUD6B = molecular target: T1, OTUD6B (UniProt Q8N6M0)
T1 sequence (whole entry): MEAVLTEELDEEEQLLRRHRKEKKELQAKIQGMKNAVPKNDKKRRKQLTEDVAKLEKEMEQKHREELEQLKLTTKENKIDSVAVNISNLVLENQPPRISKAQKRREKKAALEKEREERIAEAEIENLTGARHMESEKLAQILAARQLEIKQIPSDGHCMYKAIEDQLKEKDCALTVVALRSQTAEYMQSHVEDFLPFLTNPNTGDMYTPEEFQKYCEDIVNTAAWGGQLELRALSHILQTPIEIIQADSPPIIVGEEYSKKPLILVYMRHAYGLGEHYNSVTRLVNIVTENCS
How it was run: (§1)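 Lysate from HEK293T cells, 495 µg per sample in Tris/CHAPS/IGEPAL buffer with protease inhibitors, was treated for 3 h in triplicate with fragment at 200 µM or vehicle. Biotin-Ahx-Ub-VS was next added at 0.5 µM final for 1 h. The labelled DUBs were enriched with NeutrAvidin, digested with LysC and trypsin, and run by diaPASEF LC-MS/MS, with values given as average log2 fragment/vehicle ratios by unpaired t-test on global-median-normalised Spectronaut quantities of proteins with ≥2 unique peptides.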

OTUD7B = molecular target: T2, OTUD7B (UniProt Q6GQQ9)
T2 sequence (whole entry): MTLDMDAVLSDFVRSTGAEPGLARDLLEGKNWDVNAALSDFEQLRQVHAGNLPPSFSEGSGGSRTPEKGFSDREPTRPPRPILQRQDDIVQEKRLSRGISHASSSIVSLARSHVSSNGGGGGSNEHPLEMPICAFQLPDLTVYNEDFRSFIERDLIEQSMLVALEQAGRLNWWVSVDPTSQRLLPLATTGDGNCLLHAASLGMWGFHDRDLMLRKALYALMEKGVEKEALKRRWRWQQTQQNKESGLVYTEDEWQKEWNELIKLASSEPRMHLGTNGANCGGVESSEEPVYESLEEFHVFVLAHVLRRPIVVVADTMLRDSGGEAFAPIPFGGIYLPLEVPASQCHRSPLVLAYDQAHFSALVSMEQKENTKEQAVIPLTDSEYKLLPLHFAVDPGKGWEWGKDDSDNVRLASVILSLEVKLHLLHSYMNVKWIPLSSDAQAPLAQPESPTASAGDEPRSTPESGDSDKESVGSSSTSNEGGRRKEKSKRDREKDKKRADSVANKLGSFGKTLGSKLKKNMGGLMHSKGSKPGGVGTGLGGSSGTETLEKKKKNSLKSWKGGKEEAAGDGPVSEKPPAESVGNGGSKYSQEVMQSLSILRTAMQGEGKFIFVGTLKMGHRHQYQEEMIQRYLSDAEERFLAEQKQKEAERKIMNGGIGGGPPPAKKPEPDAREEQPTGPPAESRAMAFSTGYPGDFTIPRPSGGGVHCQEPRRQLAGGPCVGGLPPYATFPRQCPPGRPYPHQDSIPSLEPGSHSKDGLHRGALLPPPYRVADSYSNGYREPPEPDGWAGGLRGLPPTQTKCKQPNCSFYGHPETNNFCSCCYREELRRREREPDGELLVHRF
How it was run: as §1

PRPF8 = PRPF8 (UniProt Q6P2Q9)
How it was run: as §1

PSMD7 = molecular target: T3, PSMD7 (UniProt P51665)
T3 sequence (whole entry): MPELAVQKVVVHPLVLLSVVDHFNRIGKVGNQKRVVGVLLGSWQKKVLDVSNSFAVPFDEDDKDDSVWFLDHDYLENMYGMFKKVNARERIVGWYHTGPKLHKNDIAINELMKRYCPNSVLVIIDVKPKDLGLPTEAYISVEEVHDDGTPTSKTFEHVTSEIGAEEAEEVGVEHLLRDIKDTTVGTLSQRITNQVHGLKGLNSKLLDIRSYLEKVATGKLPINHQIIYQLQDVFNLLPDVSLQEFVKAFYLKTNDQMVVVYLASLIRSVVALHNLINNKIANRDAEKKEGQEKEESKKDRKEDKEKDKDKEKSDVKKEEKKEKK
How it was run: as §1

UCHL1 = UCHL1 (UniProt P09936)
UCHL1, sequence (P09936 whole entry, looked up): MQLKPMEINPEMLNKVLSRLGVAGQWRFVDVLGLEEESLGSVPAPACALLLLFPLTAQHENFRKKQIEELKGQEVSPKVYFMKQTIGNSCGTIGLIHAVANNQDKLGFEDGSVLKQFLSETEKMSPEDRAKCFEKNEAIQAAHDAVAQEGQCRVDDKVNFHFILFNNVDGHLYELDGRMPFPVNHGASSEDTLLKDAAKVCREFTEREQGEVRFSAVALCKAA
How it was run: as §1

UCHL3 = molecular target: T4, UCHL3 (UniProt P15374)
T4 sequence (whole entry): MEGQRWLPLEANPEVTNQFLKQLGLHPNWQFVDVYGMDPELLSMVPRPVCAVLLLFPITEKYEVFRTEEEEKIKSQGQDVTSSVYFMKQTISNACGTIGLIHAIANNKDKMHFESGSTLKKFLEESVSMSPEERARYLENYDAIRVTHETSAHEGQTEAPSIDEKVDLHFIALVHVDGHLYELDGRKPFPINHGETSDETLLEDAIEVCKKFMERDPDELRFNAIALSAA
How it was run: as §1

UCHL5 = molecular target: T5, UCHL5 (UniProt Q9Y5K5)
T5 sequence (whole entry): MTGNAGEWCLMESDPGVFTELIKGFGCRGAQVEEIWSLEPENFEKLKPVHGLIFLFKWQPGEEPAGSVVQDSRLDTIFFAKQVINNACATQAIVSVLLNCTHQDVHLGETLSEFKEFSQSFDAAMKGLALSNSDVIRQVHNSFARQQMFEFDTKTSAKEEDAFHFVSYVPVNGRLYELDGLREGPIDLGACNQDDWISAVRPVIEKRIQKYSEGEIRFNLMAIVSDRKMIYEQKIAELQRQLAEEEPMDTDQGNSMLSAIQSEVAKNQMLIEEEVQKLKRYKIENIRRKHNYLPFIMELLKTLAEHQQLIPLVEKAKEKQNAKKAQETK
How it was run: as §1

USP10 = USP10 (UniProt Q14694)
USP10, sequence (Q14694 whole entry): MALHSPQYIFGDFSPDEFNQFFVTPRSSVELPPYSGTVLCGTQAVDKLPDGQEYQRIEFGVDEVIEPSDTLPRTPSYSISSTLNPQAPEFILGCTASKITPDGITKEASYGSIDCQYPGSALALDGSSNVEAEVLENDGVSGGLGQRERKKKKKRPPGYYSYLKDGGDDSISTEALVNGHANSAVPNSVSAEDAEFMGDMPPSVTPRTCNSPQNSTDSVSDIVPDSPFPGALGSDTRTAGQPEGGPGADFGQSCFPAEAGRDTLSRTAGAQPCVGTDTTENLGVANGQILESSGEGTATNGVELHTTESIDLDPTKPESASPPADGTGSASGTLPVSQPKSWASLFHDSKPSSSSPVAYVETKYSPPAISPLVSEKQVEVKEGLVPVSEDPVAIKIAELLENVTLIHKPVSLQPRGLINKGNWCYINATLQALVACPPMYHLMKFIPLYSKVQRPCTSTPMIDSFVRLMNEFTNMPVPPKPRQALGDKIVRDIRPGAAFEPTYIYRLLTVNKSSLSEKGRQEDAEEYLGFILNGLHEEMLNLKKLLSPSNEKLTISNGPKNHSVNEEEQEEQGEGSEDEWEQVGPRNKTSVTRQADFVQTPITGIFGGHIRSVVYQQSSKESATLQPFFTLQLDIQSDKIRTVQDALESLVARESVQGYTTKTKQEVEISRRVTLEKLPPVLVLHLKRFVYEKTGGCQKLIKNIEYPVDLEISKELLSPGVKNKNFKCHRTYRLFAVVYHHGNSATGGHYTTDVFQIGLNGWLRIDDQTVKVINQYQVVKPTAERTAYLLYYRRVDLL
How it was run: as §1

USP15 = molecular target: T6, USP15 (UniProt Q9Y4E8)
T6 sequence (whole entry): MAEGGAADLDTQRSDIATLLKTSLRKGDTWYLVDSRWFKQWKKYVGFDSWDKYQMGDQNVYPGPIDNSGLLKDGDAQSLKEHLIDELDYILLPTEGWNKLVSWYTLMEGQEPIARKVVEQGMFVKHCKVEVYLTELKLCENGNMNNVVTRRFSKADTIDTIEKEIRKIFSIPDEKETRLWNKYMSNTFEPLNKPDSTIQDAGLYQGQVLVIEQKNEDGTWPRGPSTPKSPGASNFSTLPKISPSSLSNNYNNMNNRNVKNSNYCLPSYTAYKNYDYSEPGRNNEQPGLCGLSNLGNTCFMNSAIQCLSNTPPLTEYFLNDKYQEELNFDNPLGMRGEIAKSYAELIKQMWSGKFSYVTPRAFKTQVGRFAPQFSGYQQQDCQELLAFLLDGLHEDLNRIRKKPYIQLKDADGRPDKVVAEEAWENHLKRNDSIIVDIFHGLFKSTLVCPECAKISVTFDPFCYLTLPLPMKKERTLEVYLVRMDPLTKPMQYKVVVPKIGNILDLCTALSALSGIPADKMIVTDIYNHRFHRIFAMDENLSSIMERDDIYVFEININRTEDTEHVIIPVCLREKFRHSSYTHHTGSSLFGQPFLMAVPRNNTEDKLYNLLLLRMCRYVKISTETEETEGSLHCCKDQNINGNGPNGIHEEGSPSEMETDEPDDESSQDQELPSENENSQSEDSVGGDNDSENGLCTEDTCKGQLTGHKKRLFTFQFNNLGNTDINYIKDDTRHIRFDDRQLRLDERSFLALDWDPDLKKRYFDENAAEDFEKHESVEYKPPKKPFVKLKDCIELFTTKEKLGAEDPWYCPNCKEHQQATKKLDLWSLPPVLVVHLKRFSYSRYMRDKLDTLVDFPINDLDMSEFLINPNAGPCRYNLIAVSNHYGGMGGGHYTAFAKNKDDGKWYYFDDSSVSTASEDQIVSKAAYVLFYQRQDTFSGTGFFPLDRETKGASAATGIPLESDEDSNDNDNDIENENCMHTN
How it was run: as §1

USP16 = USP16 (UniProt Q9Y5T5)
USP16, sequence (Q9Y5T5 whole entry, looked up): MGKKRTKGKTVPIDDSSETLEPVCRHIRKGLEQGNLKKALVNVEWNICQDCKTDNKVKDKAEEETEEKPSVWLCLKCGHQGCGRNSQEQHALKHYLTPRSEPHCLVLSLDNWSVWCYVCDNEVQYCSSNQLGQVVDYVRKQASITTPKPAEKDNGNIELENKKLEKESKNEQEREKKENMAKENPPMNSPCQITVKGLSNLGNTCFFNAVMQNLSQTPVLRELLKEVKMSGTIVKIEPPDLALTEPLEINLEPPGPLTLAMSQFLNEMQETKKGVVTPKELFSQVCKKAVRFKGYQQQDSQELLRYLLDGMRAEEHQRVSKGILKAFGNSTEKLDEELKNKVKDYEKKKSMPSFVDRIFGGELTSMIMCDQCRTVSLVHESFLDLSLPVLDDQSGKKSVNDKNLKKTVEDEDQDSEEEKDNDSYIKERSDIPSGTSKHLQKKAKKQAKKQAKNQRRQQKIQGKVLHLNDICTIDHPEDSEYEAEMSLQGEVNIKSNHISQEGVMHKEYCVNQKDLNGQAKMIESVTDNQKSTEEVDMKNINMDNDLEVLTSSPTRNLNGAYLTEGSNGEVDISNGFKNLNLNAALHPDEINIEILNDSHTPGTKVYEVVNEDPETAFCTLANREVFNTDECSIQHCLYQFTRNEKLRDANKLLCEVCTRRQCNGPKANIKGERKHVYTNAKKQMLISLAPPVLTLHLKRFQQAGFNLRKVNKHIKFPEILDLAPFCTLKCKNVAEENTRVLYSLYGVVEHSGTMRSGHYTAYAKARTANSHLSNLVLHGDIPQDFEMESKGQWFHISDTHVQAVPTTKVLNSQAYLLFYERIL
How it was run: as §1

Measured: log2 ratio of Biotin-Ahx-Ub-VS probe labelling

Cl.O=C(CCl)NCCN1CCc2ccccc21
active: UCHL1 -2.25 | UCHL5 -1.03
inactive: OTUD6B -0.983 | OTUD7B -0.675 | PRPF8 0.014 | PSMD7 -0.0696 | UCHL3 -0.556 | USP10 -0.344 | USP15 -0.991 | USP16 -0.252

Source: the supplement of paper PMC11732987, “Enantioselective OTUD7B fragment discovery through chemoproteomics screening and high-throughput optimisation” (Communications Chemistry, 2025)
